# In the library only some 1.6% were active in any assay of this set; here they are far more common.
# V-ATPase pHluor: regulators of yeast V-ATPase proton transport; response, % at 10 µM; S. cerevisiae, pHLuorin cytosolic pH fluorescence; 0.37% of 350,000 active; in the data active = response mostly above about 7.3%, no sharp cut-off; inactive = mostly below about 5.4%; note: actives read high
# Rce1 inhib: yeast Ras-converting enzyme inhibition. Q03530. yeast membranes, quenched prenylated peptide cleavage fluorescence. calls only. 0.27% of 290,000 active. AID 2563;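 active = fall in fluorescence gain of 50% or more versus controls, with final raw signal at or below 3038400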
# NPR1 activator: GC-A (human) enzyme activation. 0.14% of 370,000 active. P16066. HEK293 GC-A cells, cGMP TR-FRET, EC30 ANP; 0% at EC30 ANP, 100% saturating ANP. AID 1671463. activation, % at 10 µM; in the data active = activation above about 40%
# NSD2 HMT inh: inhibitors of human histone methyltransferase NSD2. O96028. NSD2 peptide methylation, AlphaScreen, 120 min. inhibition, % at 12.5 µM. 0.54% of 310,000 active. AID 743445; in the data active = inhibition above about 50%
# Target sequence (O96028 whole entry, looked up): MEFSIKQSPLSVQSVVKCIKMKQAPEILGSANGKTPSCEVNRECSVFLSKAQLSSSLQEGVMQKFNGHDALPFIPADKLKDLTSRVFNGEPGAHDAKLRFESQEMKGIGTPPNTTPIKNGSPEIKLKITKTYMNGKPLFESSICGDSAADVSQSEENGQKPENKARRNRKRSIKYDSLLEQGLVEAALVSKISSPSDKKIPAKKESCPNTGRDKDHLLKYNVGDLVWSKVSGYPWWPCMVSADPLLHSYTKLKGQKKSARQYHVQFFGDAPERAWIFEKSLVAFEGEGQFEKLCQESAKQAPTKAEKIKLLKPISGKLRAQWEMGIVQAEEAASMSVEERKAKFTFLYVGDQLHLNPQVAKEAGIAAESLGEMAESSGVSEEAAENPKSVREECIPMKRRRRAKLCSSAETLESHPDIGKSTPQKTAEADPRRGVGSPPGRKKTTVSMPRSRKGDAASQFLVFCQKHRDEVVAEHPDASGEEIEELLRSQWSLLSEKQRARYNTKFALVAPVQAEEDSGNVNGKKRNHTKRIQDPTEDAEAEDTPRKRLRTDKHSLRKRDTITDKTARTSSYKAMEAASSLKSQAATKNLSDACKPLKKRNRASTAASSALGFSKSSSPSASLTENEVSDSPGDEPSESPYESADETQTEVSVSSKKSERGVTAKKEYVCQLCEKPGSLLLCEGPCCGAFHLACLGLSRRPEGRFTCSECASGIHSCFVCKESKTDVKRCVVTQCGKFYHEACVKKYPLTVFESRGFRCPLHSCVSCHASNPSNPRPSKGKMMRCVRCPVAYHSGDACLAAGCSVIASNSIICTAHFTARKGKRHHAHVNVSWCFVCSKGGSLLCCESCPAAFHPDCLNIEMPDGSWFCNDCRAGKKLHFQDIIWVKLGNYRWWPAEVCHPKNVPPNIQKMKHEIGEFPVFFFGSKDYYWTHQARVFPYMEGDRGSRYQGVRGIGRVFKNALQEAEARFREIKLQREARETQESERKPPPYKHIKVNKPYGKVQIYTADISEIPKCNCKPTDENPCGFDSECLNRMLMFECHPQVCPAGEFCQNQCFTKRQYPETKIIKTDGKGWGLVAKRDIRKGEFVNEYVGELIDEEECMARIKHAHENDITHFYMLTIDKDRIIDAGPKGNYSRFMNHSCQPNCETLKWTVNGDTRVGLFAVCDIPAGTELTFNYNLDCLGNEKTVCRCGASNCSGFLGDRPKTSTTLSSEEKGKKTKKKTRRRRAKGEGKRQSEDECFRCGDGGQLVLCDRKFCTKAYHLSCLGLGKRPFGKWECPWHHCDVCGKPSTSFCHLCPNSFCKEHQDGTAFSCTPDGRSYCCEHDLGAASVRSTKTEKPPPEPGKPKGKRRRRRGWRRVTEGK
# NPR2 activator: GC-B (human) receptor activation | P20594 | HEK293-GC-B cells, CNP EC30, cGMP TR-FRET; 0% at EC30 CNP, 100% saturating CNP | activation, % at 10 µM | 0.11% of 370,000 active;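 active = activation at 10 µM reaching about 35% in either raw or pattern-adjusted values, limit read from the data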
# Efflux pump mplx: blocks antifungal efflux pumps in multiplex yeast assay. S. cerevisiae Candida pump triplex, Nile Red efflux. inhibition, % at 10 µM. 0.44% of 330,000 active. AID 485275;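 active = plate passing quality check with inhibition over a set limit, or well fluorescence over plate mean plus 4 SD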;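 note: Nile Red retained in pooled yeast measured as flow cytometry median fluorescence; higher means more Nile Red kept so more efflux inhibition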
# A number is an active result; - = inactive; . = not tested or not shown; + = active, no number.
SMILES,V-ATPase pHluor,Rce1 inhib,NPR1 activator,NSD2 HMT inh,NPR2 activator,Efflux pump mplx
CC(C)(C)C(=O)COC(=O)C1CC(=O)N(c2ccccc2)C1 (stereo not given),-,-,-,-,-,-
CCCC[C@H]1C2CC(OC(=O)Nc3cccc(Br)c3)C(C2)[C@H]2CCCCN21 (stereo not given in full),.,.,-,.,-,.
COc1ccc(-n2nc(C#N)c(Cl)cc2=O)cc1,-,.,47,.,-,.
CCc1ccccc1NC(=S)N(CCCN(C)C)Cc1cc2cc3c(cc2[nH]c1=O)OCO3,-,+,-,-,-,-
Cc1ccc(NC(=O)CSCc2ccco2)cc1,-,-,-,-,-,-
C=CCNC(=O)/C(C#N)=C/c1c(C)nn(-c2ccc(Cl)cc2)c1Cl,-,-,46,-,-,-
Cc1ccc(S(=O)(=O)c2nnn3c2nc(Nc2cccc(C)c2)c2ccccc23)cc1,-,-,49,-,50,-
COC(=O)[C@]12C[C@H](CC(=O)N3CCCC3)C(=O)N(Cc3cccc4ccccc34)C1=C[C@H](C1CCCC1)O[C@@H]2C,.,.,-,.,-,.
Cc1cc(C)n2c(nc3ccccc32)c1C(=O)NCc1ccccc1,-,+,-,-,-,-
Cc1cc(C)n2c(nc3ccccc32)c1C(=O)NN,-,-,-,-,-,-
Cc1cccc(-c2oc3ccccc3c2C#CCCCCO)c1,-,+,-,.,-,-
CCCCN=C(N)NC(=O)OCc1ccccc1,.,.,-,.,-,.
Cc1ccc(S(=O)(=O)NCCNS(=O)(=O)c2ccc(C)cc2)cc1,338,-,-,-,-,-
CN(c1c2c(nc3ncnn13)CCCC2)C1CCCCC1,.,.,-,-,-,.
Cn1c(=O)n(Cc2ccccc2)c(=O)c2c1nc(NCC1CCCO1)n2Cc1ccccc1 (stereo not given),-,-,49,-,57,-
COc1ccc(O)c(/C=N/c2nc3ccccc3n2C)c1,12,-,-,-,-,-
O=C1CC(c2ccc3c(c2)OCO3)N=C2N(Cc3ccc4c(c3)OCO4)C/C(=C/c3ccccc3)N12 (stereo not given),.,.,-,-,-,.
C[C@@H]1CN([C@@H](C)COC(=O)C(C)(C)C)C(=O)c2cc(NC(=O)Nc3ccccc3)ccc2O[C@@H](C)CCCCO[C@H]1CN(C)S(=O)(=O)c1ccc(F)cc1,.,.,-,-,-,.
C=CCN1[C@@H](C)COc2cc(F)ccc2S1(=O)=O,.,.,-,.,-,.
Cc1cc(C)n2cc(CSCC(=O)O)nc2n1,-,+,-,-,-,-
O=c1[nH]cccc1-c1nc2ccccc2n1Cc1cccc(Cl)c1,-,+,-,-,-,-
CCCC1CCC2(CC1)CCC2OC(=S)Nc1ccccc1 (stereo not given),.,.,-,-,-,.
Cc1cc(C)n2nc(SCC(=O)c3c(N)n(CC(C)C)c(=O)n(C)c3=O)nc2n1,17,-,-,-,-,-
O=C(OC1CCOC1=O)C1CCN(S(=O)(=O)c2ccc(Cl)c(C(F)(F)F)c2)CC1 (stereo not given),-,-,-,-,51,-
CC(C)c1ccc2c(c1)[C@H]1OCC[C@H]1[C@@H](c1cccs1)N2,-,-,-,-,-,-
SMILES,V-ATPase pHluor,Rce1 inhib,NPR1 activator,NSD2 HMT inh,NPR2 activator,Efflux pump mplx
COc1ccccc1-c1cc(NC(C)=O)c2ncc(-c3ccc(S(C)(=O)=O)cc3)n2c1,.,.,-,-,-,.
CNC(=O)[C@@H]1CC=C[C@@H]2CCN(c3ccccc3)C(=O)[C@@H]21,.,.,-,.,-,.
c1ccc(-c2cc3c(N4CCN(c5ncccn5)CC4)ncnc3s2)cc1,-,-,52,-,-,-
COCCCN=C1NN=C(c2cc(C)n(Cc3ccccc3Cl)c2C)CS1,-,-,-,53,-,-
COc1ccc(OC)c(NC(=O)c2cc3oc4ccccc4c3cc2O)c1,-,+,-,-,-,-
COc1ccc(-n2c(SCC(=O)N(CC(C)C)CC(C)C)nnc2-c2ccncc2)cc1,.,.,-,-,-,.
CC(C)CCNc1nnnc2c1sc1nc(N3CCOCC3)c3c(c12)CC(C)(C)SC3,-,-,52,-,57,-
Cc1cc(Nc2cccc(Cl)c2Cl)n2ncnc2n1,-,-,-,-,39,-
COc1ccc(-c2nc(C(N)=O)c3[nH]c(=O)n(-c4cccc(C)c4)c3n2)c(OC)c1,-,-,-,.,-,-
COc1ccc(C(=O)CCN2CCCCCC2)cc1,-,-,-,-,-,-
C=CCN1[C@@H](C)COc2cccc(N3CCCC3)c2S1(=O)=O,.,.,-,.,-,.
CCC(CC)NC(=O)O[C@H]1CC[C@@]23CCCN2C(=O)CCC[C@H]3[C@H]1C,.,.,-,.,-,.
CCCCCN1CCCCC(NC(=O)c2ccc(F)c(F)c2)C1=O (stereo not given),.,.,-,.,-,.
O=C(Cn1nnc(-c2ccc(F)cc2)n1)OCC(=O)c1ccccc1,-,-,49,-,-,-
CC1=C(C(=O)N2CCOCC2)C(c2ccc(C)cc2)NC(=S)N1 (stereo not given),-,-,59,-,65,-
Cc1ccc(N(CCC(=O)Nc2nnc(C3CC3)s2)S(=O)(=O)c2ccccc2)cc1,.,-,-,-,-,10
O=C1/C(=C\c2cc(Cl)c(O)c(Cl)c2)SC(=S)N1Cc1ccccc1,97,-,-,-,-,-
O=C(Nc1ccc(Cl)cc1Cl)O[C@@H]1CC[C@@]23CCCN2C(=O)CCC[C@H]3C1,.,.,-,-,-,.
O=C(CSc1nnc(-c2ccco2)n1-c1ccccc1)N1CCOCC1,-,-,-,-,-,-
CCSc1nc2c(c(=O)[nH]1)C(c1ccccn1)C1=C(CC(C)(C)CC1=O)N2 (stereo not given),-,+,-,-,-,-
CCN1C(=O)[C@H]2[C@@H](c3ccc(C)cc3)N3C(=O)N(c4cccc(C)c4)C(=O)[C@@]3(Cc3ccccc3)[C@H]2C1=O,-,-,-,.,-,-
CCNc1nc(NC(C)(C)C)nc(N(C#N)CC)n1,-,-,44,-,48,-
